PubChem BioAssay (NCATS)
Inconclusive results are not listed. Activity calls are given as the source filed them. Unless noted, no rule for the calls is given here.

Legend:
[1] = qHTS profiling for inhibitors of Plasmodium falciparum (HB3) proliferation (AID 743324; active = well fitted curve in the direction sought with a large enough effect; an effect the other way counts as inactive or inconclusive;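 also: 100% = DMSO vehicle wells and 0% = artemisinin-treated control wells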); conditions: Plasmodium falciparum HB3 blood-stage proliferation; at 28.7 µM (top of the series) unless noted
In short: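 P. falciparum HB3 grown in erythrocytes (0.3% parasitemia, 2.5% hematocrit final) with compound for 72 h at 37 C, 5% CO2. Parasite DNA detected by SYBR Green after saponin/triton lysis overnight; normalized to 0.29 uM artemisinin and DMSO.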

[2] = qHTS profiling of the MIPE4 collection as inhibitors of Plasmodium falciparum (3D7) proliferation (AID 743344);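 also: scaled between DMSO vehicle wells and 0.29 µM artemisinin as full inhibition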; conditions: P. falciparum 3D7 in erythrocytes, SYBR Green DNA fluorescence, 72 h; at 28.5 µM (top of the series) unless noted
In short: (§1)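 Erythrocytes infected with P. falciparum (0.3% parasitemia, 2.5% hematocrit) incubated with compounds 72 h at 37 C, 5% CO2. Lysis with saponin/Triton buffer containing SYBR Green I, overnight at room temperature in the dark; DNA fluorescence (485/535 nm) normalised to 0.29 uM artemisinin and DMSO.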

[3] = qHTS profiling of the MIPE4 collection as inhibitors of Plasmodium falciparum (DD2) proliferation (AID 743345); conditions: P. falciparum Dd2 in erythrocytes, SYBR Green DNA, 72 h; at 28.5 µM (top of the series) unless noted
In short: as §1

[4] = qHTS profiling of the MIPE4 collection as inhibitors of Plasmodium falciparum (DD2) proliferation (Rep 2) (AID 743346); conditions: P. falciparum Dd2 in erythrocytes, SYBR Green DNA, 72 h; at 28.5 µM (top of the series) unless noted
In short: as §1

[5] = Cell Proliferation Assay Versus the ED40515 IL2 Dependent ATL cell lines (AID 1053195; calls by dose curve); conditions: ED40515 IL2-dependent ATL cells
In short: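 IL2-dependent ED40515 ATL cells grown with IL2, 1000 cells/well in phenol red-free RPMI + 5% FBS, exposed 48 hours at 37C. Viability by CellTiter-Glo luminescence after 15 min at RT; 9.2 uM bortezomib as control.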

[6] = High-throughput drug toxicity screening in the BPDCN cell line Gen2.2 (AID 1224824); conditions: Gen2.2 BPDCN cells; at 45.8 µM (top of the series) unless noted;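 also: cells exposed to compounds for 48 h before reading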
In short: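 Gen2.2 cells (500/well) in phenol red-free RPMI with 10% FBS were exposed to compounds for 48 h at 37 °C, 5% CO2. Viability was read by CellTiter-Glo luminescence and normalized to DMSO (100%) and 9.2 uM bortezomib (0%).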

[7] = High-throughput drug toxicity screening in the BPDCN cell line Cal-1 (AID 1224825); conditions: Cal-1 BPDCN cell viability, qHTS; at 45.8 µM (top of the series) unless noted
In short: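 Cal-1 cells, 500 per well in phenol-red-free RPMI with 10% FBS, exposed to compounds for 48 hours at 37C, 5% CO2. Viability read by CellTiter-Glo luminescence; percent activity normalized to DMSO (100%) and 9.2 uM bortezomib final (0%).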

[8] = qHTS profiling of the MIPE4 collection as inhibitors of Plasmodium falciparum (HB3) proliferation (AID 743347);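 also: plate controls were DMSO vehicle wells for no effect and artemisinin wells for full effect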; conditions: P. falciparum HB3 in erythrocytes, SYBR Green DNA, 72 h; at 28.5 µM (top of the series) unless noted
In short: as §1

[9] = qHTS assay for measurement of the activity of small molecule inhibitors on Zika virus induced Caspase-3 activity in human iPSC derived neural progenitor cells (hNPCs) (AID 1224857; active = well fitted curve in the direction sought with a large enough effect; an effect the other way counts as inactive or inconclusive; also: nearly all actives have a fitted effect of over 65% in size; also: potency is read from the fitted curve at half-maximal effect)
In short: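 After overnight (16–20 h) culture at 350 cells/well, hNPCs get compound, then ZIKV 2 FFU/cell one hour later. Six hours on, Caspase-Glo 3/7 is added and luminescence measured.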

| Structure (SMILES) | remaining proliferation (% of control), lower = more inhibition [1] | parasite growth, % of DMSO control [2] | parasite growth remaining, % of DMSO control (lower = more inhibition) [3] | parasite growth, % of control (lower = inhibition) [4] | Potency [5] | cell viability, % of control (lower = more cytotoxic) [6] | viability (% of control) [7] | growth, % of control [8] | Potency [9] |
| --- | --- | --- | --- | --- | --- | --- | --- | --- | --- |
| CN(C)c1ccc(Nc2nc(N)n(C(=O)c3c(F)cccc3F)n2)cc1 | 7.62% | 10.5% | 51.7% | 13.6% | 0.743 µM (active) | 73.4% | 14.1% |  |  |
| Oc1cccc(-c2nc(N3CCOCC3)c3oc4ncccc4c3n2)c1 | 1.45% | 6.68% [at 57.5 µM] | 8.08% [at 57.5 µM] | 21.1% [at 57.5 µM] | 0.743 µM (active) | 8.19% [at 92.2 µM] | 17.8% [at 92.2 µM] | 5.67% [at 57.5 µM] | inactive |
| COc1ccc2c3n(c(=NC(=O)c4cccnc4)nc2c1OC)CCN3 | 1.47% | 5.7% | 10.1% | 7.17% | 4.18 µM (active) | 9.57% | 12.7% | 3.38% | inactive |
| COc1cc(F)c(F)c(Nc2ccc(I)cc2F)c1NS(=O)(=O)C1(C[C@H](O)CO)CC1 | 39.5% | 45.3% | 71.1% | 26.7% | 37.2 µM (active) | 27.8% | 82.2% | 17.2% | inactive |
| Cc1cc(-c2ccc(CC(=O)Nc3ccc(-c4cccnc4)cc3)cc2)ccn1 | 6.55% | 32.3% | 95.7% |  | 4.18 µM (active) | 255% | 20.4% |  | inactive |
| O=C(O)[C@@H](c1ccc(OCc2ccc3ccccc3n2)cc1)C1CCCC1 | 106% | 90.1% | 102% | 130% | 26.4 µM (active) | 125% | 73.2% |  | 16.6 µM (active) |
| CNC(=O)c1ccc(C)c(-n2c(C)cc(OCc3ccc(F)cc3F)c(Br)c2=O)c1 | 52.2% | 42% | 84.9% | 50.9% | 5.9 µM (active) | 140% | 94.3% | 93.8% | inactive |
| S=C(NCc1ccc2c(c1)OCO2)N1CCN(c2ncnc3c2oc2ccccc23)CC1 | 28.7% | 20.8% [at 57.5 µM] | 66.7% [at 57.5 µM] |  | 0.0662 µM (active) | 387% [at 92.2 µM] | 56.7% [at 92.2 µM] |  | inactive |
| O=C1[C@H](Cc2ccc(O)cc2)N2C(=O)CCN(C(=O)NCc3ccccc3)[C@H]2CN1Cc1cccc2ccccc12 | -0.183% | 5.06% | 56% | 40.6% | 8.33 µM (active) | 6.07% | 31.2% | 12.1% | inactive |
| COc1ccc(-c2ccc3c(N4CCOCC4)nc(N4C[C@@H](C)O[C@@H](C)C4)nc3n2)cc1CO | 18.1% | 6.12% | 15.1% | 17.2% | 1.48 µM (active) | 19.2% | 12.6% | 5.91% | inactive |
| Nc1nc2ccc(OC(F)(F)F)cc2s1 |  | 7.34% | 7.7% | 33.2% | 23.5 µM (active) |  | 103% | 7.48% | inactive |
